Assay results reported in paper PMC5540273 (PLoS ONE, 2017).
Read-outs that look alike come from different tables or passages of the source.

How the values were obtained:
Details in all cases: n = 1
PIM1 = system: PIM1
PIM2 = system: PIM2
PIM3 = system: PIM3
PIP5K1A = system: PIP5K1A
PIP5K1C = system: PIP5K1C
PIP5K2B = system: PIP5K2B
PIP5K2C = system: T1, PIP5K2C
T1 construct: gene PIP4K2C

PKAC-alpha = system: T2, PKAC-alpha
T2 construct: gene PRKACA

PKAC-beta = system: T3, PKAC-beta
T3 construct: gene PRKACB

PKMYT1 = system: PKMYT1
[1] = concentration: 1 μM, replicates: in singlicate
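Also: KINOMEscan kinase panel screen.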

Structure (SMILES) | %Inh (PIM1; [1]) [%] | %Inh (PIM2; [1]) [%] | %Inh (PIM3; [1]) [%] | %Inh (PIP5K1A; [1]) [%] | %Inh (PIP5K1C; [1]) [%] | %Inh (PIP5K2B; [1]) [%] | %Inh (PIP5K2C; [1]) [%] | %Inh (PKAC-alpha; [1]) [%] | %Inh (PKAC-beta; [1]) [%] | %Inh (PKMYT1; [1]) [%] | %Inh (PIM1; 1 µM) [%] | %Inh (PIM2; 1 µM) [%] | %Inh (PIM3; 1 µM) [%] | %Inh (PIP5K1A; 1 µM) [%] | %Inh (PIP5K1C; 1 µM) [%] | %Inh (PIP5K2B; 1 µM) [%] | %Inh (PIP5K2C; 1 µM) [%] | %Inh (PKAC-alpha; 1 µM) [%] | %Inh (PKAC-beta; 1 µM) [%] | %Inh (PKMYT1; 1 µM) [%]
Cc1nnc(-c2ccc3occ(-c4ccc(S(C)=O)cc4)c3c2)[nH]1 (centres unmarked) | 32 | 58 | 35 | 0 | 63 | 35 | 61 | 9 | 0 | 21 | – | – | – | – | – | – | – | – | – | –
O=C(Nc1n[nH]c2cc(-c3cccc(F)c3F)ccc12)C1CC1 [SB-733894] | 8 | 0 | 32 | 0 | 0 | 0 | 0 | 0 | 0 | 40 | – | – | – | – | – | – | – | – | – | –
COc1ccccc1-c1ccc2c(NC(=O)C3CC3)n[nH]c2n1 [SB-711239] | 13 | 0 | 0 | 41 | 53 | 30 | 19 | 6 | 2 | 0 | – | – | – | – | – | – | – | – | – | –
COc1cc(Nc2nccc(N3CCC(NC(=O)Nc4cc(C)ccc4C)C3)n2)cc(OC)c1OC (centres unmarked) [GSK1379762] | 0 | 0 | 0 | 0 | 21 | 16 | 70 | 5 | 0 | 0 | – | – | – | – | – | – | – | – | – | –
O=C(Nc1ccc2c(c1)OCO2)NC1CCN(c2ccnc(Nc3ccc(F)cc3)n2)C1 (centres unmarked) [GSK1379724] | 0 | 0 | 0 | 34 | 32 | 13 | 23 | 0 | 0 | 15 | – | – | – | – | – | – | – | – | – | –
CN(C)CCN(C)C(=O)c1cc(-c2ccncc2)c(-c2ccc(Cl)c(O)c2)o1.Cl.Cl [SB-710397] | 0 | 0 | 0 | 1 | 67 | 8 | 42 | 9 | 0 | 0 | – | – | – | – | – | – | – | – | – | –
Cn1cncc1-c1ccc2ncnc(Nc3ccc(OCc4ccccc4)cc3)c2c1 [GW320571] | 0 | 2 | 0 | 0 | 16 | 17 | 76 | 0 | 8 | 8 | – | – | – | – | – | – | – | – | – | –
Cc1cc(NCC(c2ccccc2)c2ccccc2)nc(NCc2ccc(C(F)(F)F)cc2)n1 [GW497681] | 12 | 0 | 0 | 0 | 53 | 8 | 0 | 0 | 0 | 0 | – | – | – | – | – | – | – | – | – | –
CS(=O)(=O)c1ccc(-c2c(-c3ncn[nH]3)sc(N3CCOCC3)c2C#N)cc1 | 0 | 0 | 0 | 0 | 0 | 14 | 0 | 0 | 7 | 0 | – | – | – | – | – | – | – | – | – | –
COc1ccc(Nc2nccc(-c3cccc(NC(=O)c4cc5cc(F)ccc5[nH]4)c3)n2)cc1 [GSK1229782] | 36 | 0 | 30 | 0 | 15 | 12 | 81 | 15 | 21 | 6 | – | – | – | – | – | – | – | – | – | –
Cc1c(Cn2ccn3c(=O)cc(N4CCOCC4)nc23)cccc1C(F)(F)F [GSK2289044] | 0 | 0 | 4 | 0 | 10 | 15 | 0 | 11 | 0 | 0 | – | – | – | – | – | – | – | – | – | –
Cn1ccc2ncnc(Oc3ccc(Nc4nc5ccccc5[nH]4)cc3)c21 | 0 | 0 | 0 | 0 | 25 | 26 | 16 | 3 | 0 | 18 | – | – | – | – | – | – | – | – | – | –
Cn1ccc2ncnc(Oc3ccc(NC(=O)Nc4ccccc4)cc3)c21 | 8 | 13 | 22 | 0 | 5 | 5 | 1 | 16 | 17 | 16 | – | – | – | – | – | – | – | – | – | –
Cl.O=C(Nc1cccc(-c2nn3ncccc3c2-c2ccnc(Nc3cccnc3)n2)c1)c1c(F)cccc1F [GSK312879] | 11 | 0 | 0 | 2 | 11 | 4 | 0 | 14 | 19 | 20 | – | – | – | – | – | – | – | – | – | –
CCn1c(-c2cccnc2O)nc2cnccc21 [SB-736715] | 0 | 0 | 0 | 0 | 0 | 0 | 19 | 4 | 0 | 0 | – | – | – | – | – | – | – | – | – | –
COc1cccc(NC(=O)NC2CCN(c3ccnc(Nc4ccc(F)cc4)n3)C2)c1 (centres unmarked) [GSK1379721] | 9 | 0 | 0 | 38 | 59 | 0 | 0 | 0 | 0 | 0 | – | – | – | – | – | – | – | – | – | –
Cc1ccc(-c2cc(-c3c[nH]nc3-c3ccccn3)ccn2)cc1 [GW684088] | 20 | 0 | 2 | 50 | 71 | 8 | 67 | 30 | 0 | 0 | – | – | – | – | – | – | – | – | – | –
Cc1ccc(NC(=O)Nc2cccc(C(F)(F)F)c2)cc1 [GSK955403] | – | – | – | – | – | – | – | – | – | – | 5 | 15 | 21 | 0 | 0 | 0 | 0 | 14 | 14 | 0
C[C@@H]1CCCCN1c1cc(-c2ccc3c(N)n[nH]c3c2)nc(N)n1 [GSK2258759] | 0 | 0 | 7 | 0 | 44 | 4 | 0 | 0 | 0 | 2 | – | – | – | – | – | – | – | – | – | –
Cc1ccccc1-n1cnc2c(N)ncnc21 [SKF-97510] | 0 | 0 | 2 | 0 | 0 | 0 | 0 | 10 | 0 | 0 | – | – | – | – | – | – | – | – | – | –
